A selection: hits, their analogues and other compounds. The true share with any hit is near 19%.
IL-1B inflam inh = inhibitors of inflammasome signaling (IL-1 beta secretion) | THP-1 LPS/ATP IL-1B secretion, AlphaLISA, 16 h; stronger effect = lower value | activity change, % at 57.5 µM | actives 4.7% (n = 360,000); in the data active means activity change below about -50%; inconclusive means mostly about -30% to -49%; further: on the % scale 0 is the no-effect control and ±100 the full control effect
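Secreted IL-1B measured by AlphaLISA bead assay after 16 h compound exposure of THP-1 cells; compounds (final up to 57.5 uM) added 1 h before LPS (250 ng/mL) and ATP (1.25 mM) stimulation; lower signal means less secretion.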
TDP1 cell CPT = growth inhibition of DT40 Tdp1-/-;hTDP1 cells with camptothecin (screen for TDP1 inhibitors). chicken DT40 Tdp1-/-;hTDP1 cells + 20 nM CPT, ATP luminescence, 48 h. Potency, µM (doses to about 46.2 µM), for the others: top-dose activity change, negative = growth inhibition, most hits filed as inhibitors. actives 12% (n = 420,000). AID 686979; further: potency means the concentration at half of the fitted maximal effect; on the % scale 0 is the no-effect control and ±100 the full control effect; nearly all actives have a fitted effect of over 55% in size
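Cell growth measured by CellTiter-Glo luminescence after a minimum 48 h, 37 C compound exposure with 20 nM CPT in Tdp1-knockout DT40 cells stably expressing hTDP1, seeded 400/well; qHTS titration format.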
TGFb inhibitor = inhibitors of TGF-b signaling | HepG2 CAGA-GFP TGF-b/SMAD3 reporter, GFP fluorescence, 18 h; TGF-beta stimulated, 500 pg/mL final | Potency, µM (titrated, usually from 46.1 µM), inactives show at the highest dose activity, negative = inhibition, most hits filed as inhibitors | AID 588855 | actives 1.2% (n = 410,000); further: potency means the concentration at half of the fitted maximal effect; on the % scale 0 is the no-effect control and ±100 the full control effect; nearly all actives have a fitted effect of over 65% in size
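HEPG2 CAGA-GFP reporter cells (1000/well, DMEM with 1% FBS) received compounds, then recombinant TGF-beta at 500 pg/mL final for 18 hours at 37 degrees C. Per-cell GFP summed per well was normalised to unstimulated and stimulated DMSO controls before curve fitting.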
TDP1 cell noCPT = qHTS for Inhibitors of human tyrosyl-DNA phosphodiesterase 1 (TDP1): qHTS in cells in absence of CPT; AID 686978, 2013; DT40 Tdp1-/- hTDP1 cells, no CPT, ATP luminescence, 48 h; Potency, µM (series often up to 46.2 µM), without a hit: at the top dose activity change, negative = growth inhibition, hits mostly inhibitors; actives 15% (n = 420,000); further: potency means the concentration at half of the fitted maximal effect; on the % scale 0 is the no-effect control and ±100 the full control effect; nearly all actives have a fitted effect of over 55% in size
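DT40 Tdp1-/-;hTDP1 cells, no CPT (DMSO vehicle only), 400 cells/well; compounds pin-transferred; ≥48 hr, 37 °C; CellTiter-Glo 30 min RT dark, luminescence read.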
HepG2 tox = kills HepG2 cells in TGF-b inhibitor counter-screen | HepG2 CAGA-GFP viability, ATP luminescence, 18 h | Potency, µM (series often up to 46.1 µM), inactives show at the top dose activity change, negative = cytotoxicity, actives largely listed as cytotoxic | actives 0.76% (n = 410,000); further: potency means the concentration at half of the fitted maximal effect
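HepG2 CAGA-GFP cells (1000/well, DMEM with 1% FBS) received compound, then TGF-beta at 500 pg/mL final, and were incubated 18 hours at 37 degrees C. Viability was read by CellTiter-Glo luminescence. Media-only wells were set as complete cell-killing and DMSO as no toxicity.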
TDP1 block = inhibitors of human tyrosyl-DNA phosphodiesterase TDP1; Q9NUW8; recombinant TDP1, AlphaScreen DNA substrate cleavage; Potency, µM (series often up to 130 µM), for the others: at the top dose activity change, negative = inhibition, hits mostly inhibitors; actives 0.28% (n = 350,000); AID 485290; further: potency means the concentration at half of the fitted maximal effect; on the % scale 0 is the no-effect control and ±100 the full control effect; nearly all actives have a fitted effect of over 40% in size
Target sequence (Q9NUW8 whole entry, looked up): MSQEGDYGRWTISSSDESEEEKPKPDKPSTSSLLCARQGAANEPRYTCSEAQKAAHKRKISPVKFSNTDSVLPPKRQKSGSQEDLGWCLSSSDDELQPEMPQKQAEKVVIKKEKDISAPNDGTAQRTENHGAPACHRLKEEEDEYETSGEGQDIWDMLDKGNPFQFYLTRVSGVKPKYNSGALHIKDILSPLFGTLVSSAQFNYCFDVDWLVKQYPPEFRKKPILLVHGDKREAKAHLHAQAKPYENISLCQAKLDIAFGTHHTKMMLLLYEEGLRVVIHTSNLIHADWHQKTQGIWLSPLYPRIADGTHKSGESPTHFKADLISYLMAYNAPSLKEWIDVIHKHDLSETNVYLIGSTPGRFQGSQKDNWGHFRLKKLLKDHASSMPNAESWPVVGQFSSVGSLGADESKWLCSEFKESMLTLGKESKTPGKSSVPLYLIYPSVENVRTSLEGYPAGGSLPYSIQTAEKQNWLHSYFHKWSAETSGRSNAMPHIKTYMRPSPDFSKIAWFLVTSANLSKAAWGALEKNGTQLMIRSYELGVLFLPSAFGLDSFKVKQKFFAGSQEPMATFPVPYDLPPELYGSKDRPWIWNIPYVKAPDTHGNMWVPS
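Enzyme-compound mixtures sat 15 min at room temperature, followed by a 5 min reaction with 15 nM final substrate and 10 min with AlphaScreen beads. Recombinant human Tdp1 was used at 1 nM final.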
An asterisk follows results filed as active; i = inactive; ? = inconclusive; / = not tested or not shown; [ ] = another dose, or the depositor's remark. Unless noted, the call rests on the fitted dose curve; in most records, active means well fitted curve in the direction sought with a large enough effect; inconclusive means small, poorly fitted or top-dose-only effect, or another doubt; inactive means no such curve, though single readings can be large; an effect the other way counts as inactive or inconclusive.

SMILES | IL-1B inflam inh | TDP1 cell CPT | TGFb inhibitor | TDP1 cell noCPT | HepG2 tox | TDP1 block
CC(=O)N(Cc1cc2ccccc2[nH]c1=O)c1ccc(C)cc1 | -4.6 | ? | -0.2% | ? | 1.7% | /
C/C=C/c1ccc(OCc2cc(=O)n3cc(C)ccc3n2)c(OC)c1 | 25.0 | ? | ? | 18.4µM* | -19.1% | 0.0%
CS(=O)(=O)N1CCC2(CC1)CN(C(=O)Nc1cccc(F)c1)C2 | / | -6.0% | / | -25.2% | / | /
CC(C)N(Cc1ccccc1)C(=O)CN1C(=O)NC2(CCCCCC2)C1=O | 6.5 | -20.6% | -4.7% | -38.8% | 0.1% | 0.3%
COc1ccc(-c2nc3ccccn3c2Cl)cc1 | -2.5 | ? | 0.0% | -17.1% | -35.5% | /
Oc1c(C=C2N=c3ccccc3=N2)sc(=S)n1-c1ccc2ccccc2c1 | 47.5 | 20.6µM* | 0.2% | -22.5% | 1.5% | /
CC(NC(=O)Cc1ccsc1)c1ccc(F)cc1 (centres undefined) | -12.0 | 15.4% | 3.3% | -13.4% | 1.2% | 0.5%
O=C(CN1C(=O)NC2(CCCC2)C1=O)NNC(=O)c1ccccc1 | 9.1 | -4.6% | 14.7% | -12.9% | 7.1% | 0.6%[0.505 µM]
Cc1cccc(N2CC(C(=O)NC3CCCCCC3)CC2=O)c1C (centres undefined) | 7.0 | ? | 9.7% | ? | -1.4% | 1.3%
COc1ccc(N2CCN(c3ccc(NC(=O)/C=C\C(=O)O)cc3)CC2)cc1 | -5.3 | 16.9% | -15.8% | -23.1% | -28.7% | /
Cc1cccc(N2CCN(S(=O)(=O)c3ccc4c(c3)CC(C)N4C(=O)C3CC3)CC2)c1C (centres undefined) | -3.6 | ? | ? | 23.1µM* | -32.6% | 2.1%
COc1ccccc1NC(=O)Nc1ccc(C(=O)N2CCCCC2)cc1 | ? | ? | -7.0% | 20.6µM* | -60.2% | 4.8%
O=C(Nc1nc2c(F)cc(F)cc2s1)C1CCN(C(=O)c2ccc(F)cc2)CC1 | 10.3 | ? | -7.9% | ? | -4.3% | -15.9%[0.505 µM]
FC(F)(F)c1cc(Sc2ccccc2)nc(-c2ccccn2)n1 | 5.3 | ? | -13.4% | 14.6µM* | -5.7% | 0.5%
Clc1ccc(CCNC(c2ccc(Cl)cc2)c2nnc(-c3ccccc3)o2)cc1 (centres undefined) | / | ? | ? | 23.1µM* | -22.1% | -7.5%
COc1ccc(NC(=O)C2CCC(CNS(=O)(=O)c3ccc(Br)s3)CC2)c(OC)c1 (centres undefined) | / | 18.4µM* | ? | ? | -16.7% | 2.5%
CCN(CC)S(=O)(=O)c1ccc2oc(C(=O)Nc3ccc(OC)cc3OC)c(C)c2c1 | 6.4 | 18.4µM* | ? | 11.6µM* | -79.2% | 5.9%
O=C(CSc1nc2c([nH]c3ccccc32)c(=O)n1-c1cccc(Cl)c1)NCc1ccccc1 | / | ? | 0.1% | ? | -18.6% | 0.0%
O=[N+]([O-])c1ccc(CSc2ccc(S(=O)(=O)N3CCCCC3)cn2)cc1 | -50.0* | ? | ? | ? | -53.2% | 1.4%
CC(C)COc1ccc(CSCCNC(=S)Nc2ccccc2)cc1 | -9.1 | ? | ? | 14.6µM* | -81.6% | 0.0%
COc1ccccc1CNc1nc(-c2ccco2)nn1C(=O)c1cc(OC)c(OC)c(OC)c1 | / | -21.7% | -14.9% | -19.2% | -21.5% | -2.6%
CCCCN(c1ccccc1)c1ncnc2c1cnn2-c1cccc(C)c1 | / | -21.7% | -23.2% | -12.5% | 1.9% | 2.5%
O=C(COc1ccc(Br)cc1Br)Nc1ccc(S(=O)(=O)Nc2ncccn2)cc1 | / | / | -7.5% | / | -2.4% | 4.7%
C[C@H](NS(=O)(=O)c1c(Cl)cccc1Cl)C(=O)NNC(=O)COc1ccccc1F | 44.7 | -20.8% | 0.4% | -0.2% | 8.9% | -0.1%
CC1=C(C(=O)N(C(C)C)C(C)C)CC(CC(=O)NC(c2ccccc2)c2ccccc2)C(=O)N1CCC1=CCCCC1 (centres undefined) | ? | 25.9µM* | 11.2µM* | 18.4µM* | -26.9% | /
SMILES | IL-1B inflam inh | TDP1 cell CPT | TGFb inhibitor | TDP1 cell noCPT | HepG2 tox | TDP1 block
Cc1ccc(S(=O)(=O)NCc2ccncc2)c(C)c1C | -5.7 | 1.84µM* | -8.8% | 1.3µM* | -12.0% | 2.8%
CCOc1ccc(NC(=S)N2CCC(c3ccc(C)cc3)C2)cc1 (centres undefined) | -9.7 | ? | ? | 13µM* | -24.5% | /
CC1(C)N=C(N)N=C(N)N1c1ccccc1 | -7.2 | 0.731µM* | -29.1% | 0.13µM* | -54.3% | -2.0%
Cc1cc(C)c(S(=O)(=O)NCC(c2cccs2)S(=O)(=O)c2ccccc2)c(C)c1 (centres undefined) | / | 1.16µM* | 5.62µM* | 4.11µM* | 6.31µM* | 0.0%
COc1cc2c(cc1NC(=O)C(C)OC(=O)c1ccc(S(=O)(=O)Nc3ccccc3Cl)cc1)oc1ccccc12 (centres undefined) | 0.0 | 23.1µM* | 3.8% | 18.4µM* | -2.0% | 5.4%
Cc1ccc(C(=O)CCS(=O)(=O)c2ccc(F)cc2)cc1 | -27.6 | 4.61µM* | 15.8µM* | 2.91µM* | 12.6µM* | 2.6%
CCN(CC)CCn1c(O)c(N=O)c2ccccc21 | 11.2 | -4.8% | 0.3% | -16.4% | -0.8% | 0.0%
COc1ccc(N2CC3=C(C2=O)C(c2ccc(O)c(OC)c2)NC(=O)N3C)cc1 (centres undefined) | / | / | -0.3% | / | -6.9% | 3.2%
O=C(Nc1ccc(N2CCN(C(=O)c3ccc(Cl)cc3)CC2)cc1)c1ccc(Br)o1 | -69.0* | ? | -22.8% | ? | -17.6% | 6.5%
Cc1cc(SCC(=O)Nc2ccc3[nH]c(=O)[nH]c3c2)nc2ccccc12 | -1.8 | -15.7% | 10.6% | -27.2% | -23.9% | 44.7µM*
COc1ccc(NC(=O)NCCN2CCN(c3cc(OC)ccc3OC)CC2)cc1 | -21.6 | -7.9% | -0.8% | -2.6% | -1.5% | 7.1%
CC(C)CCNC(=O)c1cccc(S(=O)(=O)N2CCc3ccccc32)c1 | 15.7 | 14.6µM* | 4.1% | ? | -22.5% | 1.9%
CN(C)c1ccc(/C=C(\C#N)c2nc(-c3ccc(Cl)c(Cl)c3)cs2)cc1 | / | -17.4% | -0.1% | -11.8% | -15.2% | 1.3%[12.3 µM]
Cc1cc(C)n2c(Nc3ccc4c(c3)OCCO4)c(-c3ccccc3)nc2n1 | -15.1 | ? | ? | ? | -8.4% | -2.1%[12.3 µM]
CC12CCC(=O)N1C(C(=O)N1CCN(S(=O)(=O)c3ccc(F)c(F)c3)CC1)CS2 (centres undefined) | 2.8 | 4.1% | -4.1% | -19.3% | 14.6% | /
